Reference: PubChem BioAssay AID1063 (University of Pittsburgh Molecular Library Screening Center, 2008)
In all, about 200,000 compounds went through this assay and about 18,000 (9%) were called active. Rule as the data show it: active = inhibition above about 50%; inactive = the rest. For the sample, actives were picked, then their nearest neighbours and some compounds at random.

Experiment: Leishmania major promastigote growth inhibition, primary screen (AID 1063);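 also: promastigotes grown with compound for 44 hours at 28 °C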
Conditions: Leishmania major promastigotes, resazurin fluorescence viability; at 10 µM; hits give high values

SMILES | inhibition
O=C(NCC(c1cccnc1)N1CCN(c2ccccc2)CC1)Oc1ccccc1 (stereo unspecified) | 86.7% (active)
N=c1ccccn1Cc1ccccc1 | -0.35% (inactive)
C=CCN(CC=C)C(=O)Nc1ccc(OCC)cc1 | -9.24% (inactive)
O=C(C1CC(=O)N(C2CCCC2)C1)N1CCC2(CC1)OCCO2 (stereo unspecified) | -6.1% (inactive)
CCCOC(=O)C1C2c3ccccc3C(c3ccccc32)C1C(=O)O (stereo unspecified) | -5.51% (inactive)
CC1=CC(=Cc2sc3ccccc3[n+]2C)C=C(C)O1 | 100% (active)
O=C(Cc1ccccc1)N1CCN(C2CCCCCC2)CC1 | 64.8% (active)
N#Cc1ccc(Cn2cc(C(=O)c3ccco3)c3ccccc32)cc1 | 93.3% (active)
COC(=O)C(c1ccccc1)N1CCCCCC1 (stereo unspecified) | -3.28% (inactive)
COC(=O)COc1cc(C)cc2oc(=O)c3c(c12)CCCC3 | -6.35% (inactive)
Cc1cccc(OP(=O)(Oc2cccc(C)c2)OC(c2ccccc2)C(F)(F)F)c1 (stereo unspecified) | 57.8% (active)
CCNc1nc2[nH]c(=O)c3c(c2s1)OC(N)=C(C#N)C3c1cccs1 (stereo unspecified) | 56.6% (active)
C=CCN1C(=O)C2(C(C(=O)OCC)=C(N)Oc3c2c(=O)oc2ccccc32)c2ccccc21 (stereo unspecified) | -6.93% (inactive)
COc1ccc(-c2nn(CCC#N)cc2C(=O)O)cc1 | -0.84% (inactive)
CC(Cc1cccs1)NCc1ccc(Cl)cc1 (stereo unspecified) | 37.3% (inactive)
CC(C)Nc1nc(Cl)nc(NC(C)C)n1 | 24.7% (inactive)
CN(C)c1ccc(/C=C2\CC3C4CC=C5CC(O)CCC5(C)C4CCC3(C)C2=O)cc1 (stereo unspecified) | 37% (inactive)
CCOC(=O)c1c(N)n(CCN2CCOCC2)c2nc3ccccc3nc12 | 24.6% (inactive)
O=C(OCCN1CCOCC1)C1(c2ccccc2)CCCC1 | 1.57% (inactive)
CN(C)CC1CCCCC1OC(=O)c1ccc(Cl)c(Cl)c1 (stereo unspecified) | 56.1% (active)
CC1CCCCN1Cc1cccnc1 (stereo unspecified) | -6.9% (inactive)
OC1/C(=C/c2ccc(C(F)(F)F)cc2)N2CCC1CC2 (stereo unspecified) | 0.72% (inactive)
COc1cc(-n2c(=S)[nH]c3ccc(C)cc3c2=O)c(Cl)cc1Cl | 43.6% (inactive)
Fc1ccc(N2CCN(Cc3ccc4c(c3)OCO4)CC2)cc1 | 44.5% (inactive)

SMILES | inhibition
O=C(Cn1c(=O)n(CC2CS2)c2ccccc21)N1CCCCC1 (stereo unspecified) | 2.59% (inactive)
CN(C)C(=O)Oc1ccc(OCc2cccc[n+]2C)cc1 | -6.21% (inactive)
CN1CCN(C(=O)COc2ccc(C(C)(C)C)cc2Br)CC1 | 59.9% (active)
COc1ccccc1N=Nc1c(O)[nH]c(=S)[nH]c1=O | -4.5% (inactive)
CCOC(=O)C1(CCc2ccccc2)CCN(Cc2ccco2)CC1 | 9% (inactive)
Cc1cc(C)cc(NC(=S)NC2CC3CCCC(C2)N3Cc2cccs2)c1 (stereo unspecified) | 87.3% (active)
CC(=O)N(C1=NCCCS1)c1ccccc1F | -4.7% (inactive)
CC(C)(C)c1ccc(CN2C(=O)CN=C(c3ccccc3)c3ccccc32)cc1 | 97.3% (active)
CCOC(=O)C1(Cc2ccc(Cl)cc2)CCN(C(C)CCn2cccn2)CC1 (stereo unspecified) | 80.9% (active)
Cc1ccc(Cn2nnnc2CN2CCC(n3nnc4ccccc43)CC2)cc1 | 4.28% (inactive)
O=C(COc1ccc2ccccc2c1)N1CCN(Cc2ccncc2)CC1 | 44.3% (inactive)
CCCn1c(C(=O)c2ccccc2OC)nc2ccccc21 | 15% (inactive)
CCCCC(=O)N/N=C/c1c(O)n(CC)c(=S)n(CC)c1=O | -5.9% (inactive)
CC(C)CN1CCN(Cc2ccccc2C(F)(F)F)CC1CCO (stereo unspecified) | 1.28% (inactive)
Cc1ccnc(-n2c(C)cc(/C=C3\C(=O)NC(=S)N(C)C3=O)c2C)c1 | 70% (active)
CCN(CC)P(=O)(Oc1cccc(C)c1)N(CC)CC | 22.5% (inactive)
O=[N+]([O-])c1ccc(C2C3C(c4ccccc4)=NC4(CCCCC4)N32)cc1 (stereo unspecified) | 19.8% (inactive)
COc1ccccc1N=C1SCCCN1C | -5.49% (inactive)
CSC1=NP(=S)(SC)N(C)c2nc3n(c21)CCC3 (stereo unspecified) | 2.74% (inactive)
CCOCCc1c(O)[nH]c(=S)[nH]c1=O | -2.27% (inactive)
Cc1cccc(-n2c(O)c(C=NC34CN5CN(CN(C5)C3)C4)c(=O)[nH]c2=O)c1 | -14.4% (inactive)
Cc1ccccc1N1C(=O)NC(=O)/C(=C\c2cc(C)n(C)c2C)C1=O | 2.98% (inactive)
O=C(Nc1cccc(OC(=O)N2CCCCC2)c1)N1CCOCC1 | 0.65% (inactive)
C=CCn1c(O)c(/C=N/N2CCOCC2)c(=O)[nH]c1=S | -4.94% (inactive)

SMILES | inhibition
CNC(=S)N/N=C1\C2CN3CCN(C2)CC1(c1ccccc1)C3 | -5.87% (inactive)
CN1CCN(C(=S)SCC(=O)Nc2ccc(Cl)cc2C(=O)c2ccccc2)CC1 | 8.25% (inactive)
Cc1ccc(-n2c(-c3ccc([N+](=O)[O-])cc3)nc3ccccc3c2=O)cc1 | 0.86% (inactive)
CC(=NCc1ccc2c(c1)OCO2)c1c(O)[nH]c(=O)[nH]c1=O | -2.64% (inactive)
Cc1ccc(-c2nc3ccccc3c(=O)n2-c2ccc(Br)cn2)cc1 | 3.21% (inactive)
COP(=O)(NS(=O)(=O)c1ccccc1)OC | -6.48% (inactive)
CC[N+]1(C)CCCC(OC(=O)C(O)(c2ccccc2)c2ccccc2)C1 (stereo unspecified) | -2.17% (inactive)
COc1ccc(CN2CCN(c3ccccc3F)CC2)c(OC)c1 | 9.36% (inactive)
CC(C)(C)[C@]1(O)C[C@@H]2OC(=O)C[C@@]23C(=O)O[C@@H]2OC(=O)[C@H](O)[C@]213 | -6.51% (inactive)
COC(=O)C(O)(c1ccc(NC(=O)c2ccco2)c(OC)c1)C(F)(F)F (stereo unspecified) | -2.15% (inactive)
c1cc2c(cc1CCNC1CCCCCC1)OCO2 | 95.2% (active)
COc1ccc(NC(=O)N2CCC3(CC2)OCCO3)c(OC)c1 | -0.24% (inactive)
Cc1ccc(-c2cc(C(=O)N3CCC4(CC3)OCCO4)no2)cc1 | 3.46% (inactive)
COP(=O)(OC)C(NC(=O)c1ccc(C)cc1)C(Cl)(Cl)Cl (stereo unspecified) | -7.25% (inactive)
NC(=O)Cn1cc(C(=O)c2ccccc2F)c2ccccc21 | -6.3% (inactive)
CCC(=O)CC(c1ccc([N+](=O)[O-])cc1)c1c(O)c2ccccc2oc1=O (stereo unspecified) | -15.5% (inactive)
C[C@@]1([C@@H](NP(=O)(c2ccccc2)c2ccccc2)c2ccccc2)C[C@H]1CCO | -1.91% (inactive)
O=C(CN1CCCC1=O)NCCc1ccccc1 | -2.62% (inactive)
Cc1c(C(=O)O)cccc1-n1c(C)cc(/C=C2\C(=O)NC(=O)N(c3ccc4c(c3)OCO4)C2=O)c1C | 2.09% (inactive)
Cc1cc(C=C2C(=O)NC(=O)NC2=O)c(C)n1-c1ccncc1 | 0.48% (inactive)
O=C1NC(=O)N(c2ccccc2)C(=O)/C1=C/c1ccc([N+](=O)[O-])s1 | 93.8% (active)
CCc1nnc(NS(=O)(=O)c2ccc(N=Cc3c(O)n(-c4ccccc4)c(=O)[nH]c3=O)cc2)s1 | -1.81% (inactive)
N#CC1=C(N)Oc2c(c(=O)oc3ccccc23)C1c1ccccc1OC(=O)c1cccs1 (stereo unspecified) | 8.6% (inactive)
CC(c1ccccc1)(c1ccccc1)c1ccncc1 | 19.2% (inactive)

SMILES | inhibition
CCOC(=O)c1c(N)n(Cc2ccccc2)c2nc3ccccc3nc12 | 100% (active)
CN1CCN(Cc2ccc(OC(F)(F)F)cc2)CC1 | 90.4% (active)
COc1ccc(C2N3CC(C)(C)CN23)cc1 (stereo unspecified) | -5.78% (inactive)
COc1ccc(NC(=O)c2cn(CCC#N)nc2-c2ccc([N+](=O)[O-])cc2)cc1 | -5.27% (inactive)
Cc1ccc(-c2nn(CCC#N)cc2C(=O)O)cc1C | -5.5% (inactive)
O=C(O)CCn1cc(C=C2C(=O)NC(=S)NC2=O)c(-c2cccc(Br)c2)n1 | -7.24% (inactive)
OC(Cn1c2ccccc2c2ccccc21)C[n+]1ccccc1 (stereo unspecified) | 1.49% (inactive)
O=C(Cc1ccccc1[N+](=O)[O-])N1CCN(Cc2ccc3c(c2)OCO3)CC1 | 48% (inactive)
Cc1nc2ccccn2c1P(=S)(N1CCCCC1)N1CCCCC1 | 97.4% (active)
CCN(CC)c1ccc([N+](=O)[O-])c2cccnc12 | 9.8% (inactive)
O=c1c2ccccc2nc(-c2ccccc2)n1-c1ccccn1 | -4.66% (inactive)
Cc1nc2ccc(N3CCN(C)CC3)cc2nc1C | 3.66% (inactive)
COc1cccc(N2C(=O)NC(=O)/C(=C\c3ccc([N+](=O)[O-])s3)C2=O)c1 | 93.6% (active)
CN1CCC(N(C)Cc2cccnc2)CC1 | -2.3% (inactive)
CNP1(NC)=Nc2nn(-c3ccccc3)c(N)c2C(c2ccccc2)=N1 | -6.36% (inactive)
CN(C)P(=S)(Nc1ccccc1)C(Cl)(Cl)Cl (stereo unspecified) | 28.1% (inactive)
O=C(CN1CCCCC1)Nc1ccc(Br)cc1C(=O)c1ccccc1Cl | 11.2% (inactive)
CCOC(=O)C(O)(c1ccc(N=Cc2ccccc2O)c(C)c1)C(F)(F)F (stereo unspecified) | -7.14% (inactive)
COc1ccccc1N1CCN(C(CNC(=O)Oc2ccccc2)c2cccnc2)CC1 (stereo unspecified) | 90.8% (active)
Nc1ccc(C(=O)N/N=C2/CN3CCC2CC3)cc1 | -7.96% (inactive)
CN(C)c1nc(N(C)C)nc(N(C#N)CCCl)n1 | -4.48% (inactive)
Cc1cccc(N2C(=O)NC(=O)/C(=C\c3cnn(-c4ccccc4)c3)C2=O)c1 | -2.18% (inactive)
COC(=O)N1C(c2ccccc2)C1c1ccccc1 (stereo unspecified) | -7.32% (inactive)
CC(C)c1ccc(OCC(=O)N2CCN(C)CC2)c(Br)c1 | 37.9% (inactive)
